The text below walks through data of paper PMC4552634, “A New Set of Chemical Starting Points with Plasmodium falciparum Transmission-Blocking Potential for Antimalarial Drug Discovery” (PLoS ONE, 2015).

Molecules are shown by their SMILES. Screen size: about 13,000 compounds; about 3,200 (25%) showed an effect of 50% or more. The list shows a part of the results.

The test system of this assay is P. falciparum stage V gametocytes. The arrangement: BacTiter-Glo ATP luminescence viability of purified stage V gametocytes in 384-well plates, per cent inhibition versus DMSO. The following applies: 48 h, 5 µM; inhibitor.
With `Cc1nccn1CCNC(=O)CN1CCC2(CCC1=O)CC(=O)c1ccccc1O2` (stereo not drawn) [TCMDC-125379], the % Inhibition – broadly, the change of the read-out against control, counted positive when it falls – came to -42.89%.
Turning to `Cc1cc(C(=O)Nc2ccc3c(c2)CCN3C2CCN(Cc3csc4ccccc34)C2)no1` (centres unmarked) [TCMDC-135082], the “% Inhibition” value is reported as 15.45%.
With `COc1ccc(Nc2nc(NCc3ccc(-n4ccnc4)cc3)cc(-c3ccc(OC)cc3)n2)cc1` [TCMDC-134025], the “% Inhibition” value is given as -3.76%.
Then `Cn1cncc1C(=O)Nc1cccc(-c2csc(-c3nc4ccccc4[nH]3)c2)c1` [TCMDC-132396], with -5.264%; and `O=C(/C=C/c1ccc(Cl)c(Cl)c1)NCCCCN1CCCN(C(=O)Nc2cc(Cl)cc(Cl)c2)CC1` [TCMDC-135929], with -18.98%; and `c1ccc(COc2ccc(COc3ccc(Cn4ccnc4)cc3)cc2)cc1` [TCMDC-136714], with 11.69%.
Next, `CCCCCN1CCCC(CNS(=O)(=O)c2cccc(C(=O)Nc3ccc(C(F)(F)F)cc3)c2)C1` (centres unmarked) [TCMDC-133672]: -63.4%; `COc1ccccc1Cn1ccnc1SCC(=O)Nc1cccc(C(F)(F)F)c1` [TCMDC-124737]: -18.32%; `O=C(Nc1nccs1)c1sc2ccccc2c1O` [TCMDC-124521]: -6.294%.
Next, `COc1cc2nc(N3CC(C)N(C(=O)Cc4ccc(-c5ccccc5)cc4)C(C)C3)nc(N)c2cc1OC` (centres unmarked) [TCMDC-138153]: 71.85%; `Cn1cnc(CCNC(=O)c2ccc(-c3ccc(-c4nc5cc(C(F)(F)F)ccc5[nH]4)s3)cc2)c1` [TCMDC-132500]: -12.71%; `CSc1nc2cc3c(cc2n1C(=O)c1ccc(C)cc1)OCCO3` [TCMDC-125385]: -23.6%.
Consider `COc1ccc(NC(=O)[C@H](Cc2ccccc2)Nc2cc(C)nc(NCCc3ccccc3OC)n2)cc1` [TCMDC-134801], for which the “% Inhibition” value was found to be 16.26%.
Then `O=C1NC(=O)C(c2cccc(NC(=O)c3ccncc3)c2)=C1c1ccccc1` [TCMDC-140924], with 2.839%.
Then `COc1ccc2ncc(F)c([C@@H](O)CN3CCC(NCc4cc5c(cn4)OCS5)CC3)c2c1` [TCMDC-135862], with 14.45%; and `Cc1ccc(NC(=O)NC2CCN(CCCCCNC(=O)/C=C/c3ccc(Cl)c(Cl)c3)CC2)cc1` [TCMDC-135703], with -0.844%.
For `OC(CNCc1ccccc1OCc1ccccc1)c1cccc(Br)c1` (stereo not drawn) [TCMDC-140734], the “% Inhibition” value is given as 51.74%.
Next, `C[C@H](Cc1ccc(S(=O)(=O)c2ccc(C[C@@H](C)NC[C@H](O)c3cccc(Cl)c3)cc2)cc1)NC[C@H](O)c1cccc(Cl)c1` [TCMDC-131561]: 74.46%.
Then `COc1ccc(NC(=O)c2csc(-c3cc(NC(=O)c4ccnc(N5CCCC5)c4)ccc3C)c2)cc1N1CCN(C)CC1` [TCMDC-136374], with 23.12%; and `Cc1cccc2[nH]c(-c3cccc(-c4ccc(NC(=O)c5cccnc5)cc4)c3)nc12` [TCMDC-136929], with -10.6%.
Then `CCNc1cc(C(=O)N[C@@H](Cc2ccoc2)[C@H](O)CNC(C)CCCC(C)C)cc(N2CCCCS2(=O)=O)c1` (stereo partly drawn) [TCMDC-135411], with 37.57%; and `Cc1ccc2c(=O)cc(CCc3cccc(F)c3F)n(CC(=O)N(Cc3ccc(-c4ccc(C(F)(F)F)cc4)cc3)C3CCN(C(C)C)CC3)c2n1` [TCMDC-141318], with 122.6%; and `N#Cc1ccc(NC(=Nc2ccccc2Br)N(C2CCCCC2)C2CCCCC2)c(O)c1` [TCMDC-140131], with -34.98%.
On to `Fc1ccc(-c2cncc(Nc3ccncc3)n2)cc1` [TCMDC-134499], for which the “% Inhibition” value was found to be 21.35%.
Regarding `NC1=NC(c2ccccc2)N(OCc2ccccc2)C(N)=N1` (centres unmarked) [TCMDC-131586], the “% Inhibition” value worked out at -5.605%.
Next, `Cc1cccc2[nH]c(-c3cccc(-c4cccc(NC(=O)Nc5ccc(F)c(F)c5F)c4)c3)nc12` [TCMDC-133227]: -33.06%; `CN(CCN1CCC(c2c[nH]c3ccccc23)CC1)c1ccc(-c2nc3cc(Cl)c(Cl)cc3[nH]2)cc1` [TCMDC-139373]: 50.88%.
Next, `CN1CCN(c2cccc(-c3nnc(-c4ccc(OCC(=O)NCc5cccc(C(F)(F)F)c5)c([N+](=O)[O-])c4)o3)c2)CC1` [TCMDC-134941]: -68.92%; `CC1(C)N=C(N)N=C(N)N1OCCCOc1cc(Cl)cc(Cl)c1` [TCMDC-131790]: 16.66%; `COc1ccc(OC)c(C=CC(=O)NC2CCC(CN3CCC(c4c[nH]c5ccccc45)CC3)CC2)c1` (stereo not drawn) [TCMDC-139893]: 103%.
Then `Cc1cc(C)c2[nH]cc(C(=O)O)c(=O)c2c1` [TCMDC-123953], with 3.462%; and `Cc1cccc2nc(-c3ccc(-c4ccc(CNCc5cccc(N)c5)cc4)cc3)[nH]c12.O=C(O)C(F)(F)F` [TCMDC-132938], with -30.59%.
Regarding `COc1cc(-c2nc3c4ccccc4c4ccccc4c3[nH]2)cc(OC)c1OC` [TCMDC-123980], the “% Inhibition” value is 2.227%.
Next, `CN(CCCNc1ccc(C(=O)Nc2ccc(C(F)(F)F)cc2)cc1[N+](=O)[O-])Cc1ccccc1` [TCMDC-125682]: -31.17%.
Next, `CCOc1ccc2nc(NC(=O)c3csnn3)sc2c1` [TCMDC-125075]: 43.02%; `COc1ccc(-c2nc3c(NCc4ccccc4)nccc3[nH]2)c(OC)c1` [TCMDC-137551]: -15.03%; `COc1cccc(CNC(=O)NC2CCN(c3ccnc(Nc4cc(OC)c(OC)c(OC)c4)n3)C2)c1` (centres unmarked) [TCMDC-133628]: 38.97%.
Then `O=C(/C=C/c1ccc(Cl)c(Cl)c1)NCCCCCN1CC[C@H](NC(=O)c2sc3ccccc3c2Cl)C1` [TCMDC-139562], with 48.14%; and `Cn1cccc1C(=O)Nc1cccc(-c2nn3ccccc3c2-c2ccnc(Nc3ccc4c(c3)OCCO4)n2)c1` [TCMDC-135663], with -4.275%; and `O=C(NC1CCCc2ccccc21)C1CCCN(C(=O)c2ccc(O)c(-c3ccc(Cl)c(Cl)c3)c2)C1` (stereo not drawn) [TCMDC-140890], with 19.76%.
On to `CCC(CC(C)C(=O)O)=C(c1ccccc1)c1ccccc1` (stereo not drawn) [TCMDC-131707], for which the “% Inhibition” value is -2.137%.
Then `CN(C)Cc1cc2c(O)c(Cc3ccccc3)ccc2o1` [TCMDC-124091], with 7.975%.
Then `CCN(C1CCCCC1)S(=O)(=O)c1ccc(OC)c(N2CCN(C(=O)C(Cl)(Cl)Cl)CC2)c1` [TCMDC-139319], with 82.34%; and `O=C(/C=C/c1ccc(Cl)c(Cl)c1)N1CCC(CCN2CCC(c3c[nH]c4cc5c(cc34)OCO5)CC2)CC1` [TCMDC-139836], with 55.11%.
Then `O=C(C=Cc1ccc(Cl)c(Cl)c1)NCCCCCN1CCC(CCNC(=O)c2cccc3ccccc23)CC1` [TCMDC-139565], with 43.11%; and `COc1cc(NC(=O)c2c(-c3c(Cl)cccc3Cl)noc2C)c(OC)cc1Cl` [TCMDC-125477], with -41.77%; and `COc1ccc(-c2cnc3[nH]cc(-c4ccc(C(=O)O)c(C)c4)c3c2)cn1` [TCMDC-136360], with 34.92%.
Take `CC(=O)Nc1nc(C(=O)Nc2ccc(-c3cccc(-c4nc5ccccc5[nH]4)c3)cc2)cs1` [TCMDC-137120]: the “% Inhibition” value was 25.25%.
Next, `O=S(=O)(NCCN1CCCC1)c1cccc(-c2cccc(CNCc3ccccc3)c2)c1` [TCMDC-132226]: 104%.
Then `O=C(Cc1cccc(O)c1)Nc1ccc(-c2cccc(-c3nc4ccc(C(F)(F)F)cc4[nH]3)c2)cc1` [TCMDC-132176], with 0.6072%; and `O=C(/C=C/c1ccc(Cl)c(Cl)c1)NCCCCCN1CCCC(c2c[nH]c3ccccc23)C1` (centres unmarked) [TCMDC-139481], with 8.151%; and `Cc1ccc(/C=C/C(=O)NCCCCCN2CCCN(C(=O)Nc3ccc(Cl)c(Cl)c3)CC2)cc1` [TCMDC-136111], with -64.67%.
Next, `Cc1cc(C(F)(F)F)n2nc(C(=O)N(C)Cc3cncn3Cc3ccc(F)cc3)cc2n1` [TCMDC-132466]: 29.43%.
Consider `CN(CCCN(C)c1cc(NC(=O)c2ccc(F)cc2)ccn1)Cc1cccc(O)c1` [TCMDC-134954], for which the “% Inhibition” value was -6.57%.
On to `Fc1ccc(-c2oc(C3CCN(CCc4ccc(-c5nc(=S)o[nH]5)cc4)CC3)nc2COCC(F)(F)F)cc1` [TCMDC-138124], for which the “% Inhibition” value came to 11.59%.
On to `COc1ccc2nccc(NC(=O)N3CCC(NCCOc4cc(F)cc(F)c4)CC3)c2n1` [TCMDC-140666], for which the “% Inhibition” value is listed as 29.69%.
Then `CCC[C@@H]([C@@H](CC1CCC(C)CC1)C(=O)N[C@@H](CCCCNC(=O)c1ccccn1)C(=O)Nc1nccs1)N(O)C=O` (some centres unmarked) [TCMDC-138151], with 22.92%; and `O=S(=O)(Nc1cccc(CCN2CCC(N3CCCCC3)CC2)c1)c1ccc(Oc2ccccc2)cc1` [TCMDC-134072], with 70.07%; and `CC(C)(C)c1ccc(Cn2c(=N)n(CC(=O)c3ccc(-c4ccccc4)cc3)c3ccccc32)cc1` [TCMDC-124030], with 98.24%.
Next, `COc1ccc(C#Cc2ccc(-c3c(C)[nH]c(C)c(Cl)c3=O)cc2)cc1` [TCMDC-135655]: 67.24%.
As to `O=C(Nc1cccc(CN2CCCN(Cc3ccc(O)cc3)CC2)c1)c1cccc(Cl)c1` [TCMDC-141817], the “% Inhibition” value turned out to be -7.519%.
Take `CC(=O)Nc1nc(C(=O)Nc2ccc(-c3cccc(-c4nc5ccc(C(F)(F)F)cc5[nH]4)c3)cc2)cs1` [TCMDC-137129]: the “% Inhibition” value is listed as -34.14%.
Next, `COc1cc(O)c2c(=O)c(OC)c(-c3cccc(Cl)c3OC3O[C@H](CO)[C@@H](O)[C@H](O)[C@H]3O)oc2c1OC` (some centres unmarked) [TCMDC-131699]: 3.846%.
Then `CNS(=O)(=O)Cc1ccc(Nc2nccc(Nc3cccc4c3cnn4C(=O)Nc3ccccc3)n2)cc1` [TCMDC-136315], with 19.26%; and `CCCOc1cc(OCCC)cc(-c2cc(=O)c3ccccc3[nH]2)c1` [TCMDC-138943], with 63.29%; and `FC(F)(F)c1cc(CNCCCNc2nc3ccncc3[nH]2)ccc1Cl` [TCMDC-140508], with -5.854%.
With `CN(C)C(CNC(=O)c1cc(-c2ccncc2)c(-c2ccc(NC(=O)Nc3ccccc3)cc2)o1)c1ccccc1` (centres unmarked) [TCMDC-135763], the “% Inhibition” value was found to be 0.5152%.
Then `COCc1cccc(-c2cc(-c3ccc(S(C)(=O)=O)cc3)cnc2N)c1` [TCMDC-133342], with 35.59%; and `Fc1ccc2nc(-c3cccc(-c4cccc(CNCc5ccccc5)c4)c3)[nH]c2c1` [TCMDC-132699], with -56.67%.
Next, `CCCCCCn1c(Sc2ccc(C#N)c([N+](=O)[O-])c2)nnc1-c1cccc(Cl)c1` [TCMDC-135594]: 24.59%.
Next, `Oc1ccc(CCNCCCCCCNCCc2ccc(Cl)c3ccccc23)cc1O` [TCMDC-131271]: 123.4%; `CCc1c(CCNCC/C=C/CCNCCc2ccc(OC)c(OC)c2CC)ccc(OC)c1OC` [TCMDC-132062]: 100.4%.
Take `CO/C(=C\C=C\c1cc2cc(Cl)c(Cl)cc2[nH]1)C(=O)NCCN1CCCCC1` [TCMDC-139019]: the “% Inhibition” value was 39.34%.
Next, `CCCCCCN=C(N)c1ccc(OCCCCCOc2ccc(C(N)=NCCCCCC)cc2)cc1` [TCMDC-137619]: 113.3%.
